# Test results reported in PubChem BioAssay (NCATS).
# Inconclusive results are not listed. Entries that show only a call come without a potency. A number with no mark means an inactive call. Active and inactive are the calls of the source. Calls follow the shape of the dose curve; as a rule, active = well fitted curve in the direction sought with a large enough effect; inconclusive = small, poorly fitted or top-dose-only effect, or another doubt; inactive = no such curve, though single readings can be large; an effect the other way counts as inactive or inconclusive.
# Tests used:
# [1] = qHTS for Inhibitors of Plasmodium falciparum (DD2) proliferation (AID 504314); also: potency is read from the fitted curve at half-maximal effect;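 as to activity, negative = inhibition: parasite DNA measured by SYBR Green fluorescence after red cell lysis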
# In short: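 SYBR Green DNA-fluorescence growth assay: infected RBCs at 0.3% parasitemia, 2.5% hematocrit, 72 h compound exposure, 37C, 5% CO2; overnight lysis with dye at RT; normalized to 0.29 uM artemisinin and vehicle.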
# [2] = qHTS for Inhibitors of Plasmodium falciparum (GB4) proliferation (AID 504315); also: nearly all actives have a fitted effect of over 50% in size
# In short: (§1)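 Parasite growth measured as SYBR Green DNA fluorescence (ex 485, em 535 nm) after overnight lysis following 72 h culture at 37 °C, 0.3% parasitemia, 2.5% hematocrit. Values normalized against DMSO and 0.29 uM artemisinin controls, with plate-stack correction.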
# [3] = qHTS for Inhibitors of Plasmodium falciparum (7G8) proliferation (AID 504316); also: nearly all actives have a fitted effect of over 65% in size; also: potency is read from the fitted curve at half-maximal effect
# In short: as §1
# [4] = qHTS for Inhibitors of Plasmodium falciparum (CP250) proliferation (AID 504320); also: potency is read from the fitted curve at half-maximal effect
# In short: as §1
# [5] = qHTS for Inhibitors of Plasmodium falciparum (HB3) proliferation (AID 504318); also: nearly all actives have a fitted effect of over 60% in size; also: potency is read from the fitted curve at half-maximal effect
# In short: as §1
Structure (SMILES),Potency [1],Potency [2],Potency [3],Potency [4],Potency [5],"activity, negative = inhibition [1]"
COC(=O)N1C2=C(c3ccccc3[C@@H]1CC(=O)O)[C@@H]1O[C@@H](C2)c2ccccc21,inactive,inactive,inactive,inactive,,
COC(=O)C1=C(C)N(Cc2ccccc2)C(=NCc2cc(OC)c(OC)c(OC)c2)NC1CCc1ccccc1 (configuration not stated),1.06 µM (active),,1.51 µM (active),1.07 µM (active),2.94 µM (active),
COC(=O)C1=C(C)N(Cc2ccco2)C(=O)NC1c1ccco1 (configuration not stated),inactive,,inactive,,inactive,
FC(F)(F)c1ccc(-c2nc(-c3ccccc3)oc2Nc2ccc3ccccc3c2)cc1,inactive,inactive,,inactive,inactive,
CC(CCC(=O)OC[C@H]1O[C@H](C#Cc2ccccc2)C=C[C@H]1Oc1ccc(C)cc1)=NO[C@@H](C)CN1CCCCc2nc(C)c(C)cc21,inactive,inactive,,inactive,inactive,
C=CCOC(=O)NC(c1ccc(F)c(F)c1)C(C(=O)CCl)C(=O)OC (configuration not stated),inactive,,inactive,inactive,inactive,
COc1ccc2c(c1)CO[C@H]([C@H](O)COC(C)=O)[C@H]2C=Cc1ccccc1,inactive,inactive,inactive,inactive,inactive,
CCCC[C@]12Cc3cc(C#N)ccc3[C@H](O1)c1c(cc(C)n(-c3ccccc3)c1=O)O2,inactive,inactive,,inactive,,
COC(=O)CCCC1=CC2=C(c3ccccc3)C(=O)C(C)(OC(=O)C3CCCC3)C(=O)C2=CN1Cc1ccc(OC)cc1 (configuration not stated),,inactive,inactive,inactive,,1.81% [at 1.12 µM]
COC1=CC2C(=O)C(C1=O)[C@H](c1ccccc1)[C@H]2C (some centres not stated),inactive,inactive,inactive,inactive,,
CCCCCCCc1cc2ccccc2c2c(C(=O)OC)cc(C(=O)OC)n12,inactive,inactive,inactive,inactive,inactive,
CCOC(=O)CNC(=O)O[C@@H]1C(=O)c2cc(OC)ccc2O[C@H]1c1cccc(OC)c1,inactive,inactive,inactive,inactive,inactive,
CC(CCC(=O)OC[C@H]1O[C@H](C#Cc2ccccc2)C=C[C@H]1Oc1ccc(C)cc1)=NOC[C@@H](O)COCc1ccco1,inactive,,inactive,inactive,inactive,
CCCCC1=CC2=C(c3ccco3)C(=O)C(C)(OC(=O)c3ccc(OC)cc3)C(=O)C2=CN1C1CCCCC1 (configuration not stated),inactive,inactive,inactive,inactive,,
